In PubChem BioAssay (NCI):
The panel holds about 83,000 compounds, 20% with a hit somewhere; the sample as a whole holds those more often.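 Treatment: one concentration, 48 hours, 96-well format. Scoring: percent growth, with anything below 10 considered active.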 Values without a mark were called inactive. Active and inactive are the calls of the source.

Assays:
Assay in all cases: NCI-60 one-dose screen, 48 h (100 = growth as untreated, 0 = no growth, -100 = all killed)
Details in all cases: 10 µM
NCI-H23 lung = system: NCI-H23 lung
NCI-H226 lung = system: NCI-H226 lung
NCI-H322M lung = system: NCI-H322M lung
HOP-62 NSCLC = system: HOP-62 NSCLC
NCI-H460 lung = system: NCI-H460 lung
NCI-H522 lung = system: NCI-H522 lung
786-0 renal = system: 786-0 renal
COLO 205 colon = system: COLO 205 colon
DU-145 prostate = system: DU-145 prostate
K-562 leukemia = system: K-562 leukemia
MALME-3M melanoma = system: MALME-3M melanoma
MDA-MB-231 breast = system: MDA-MB-231 breast
RXF 393 renal = system: RXF 393 renal
SF-268 CNS = system: SF-268 CNS
SF-295 CNS = system: SF-295 CNS
SF-539 CNS = system: SF-539 CNS
UACC-257 melanoma = system: UACC-257 melanoma
M14 melanoma = system: M14 melanoma
A549/ATCC NSCLC = system: A549/ATCC NSCLC
HCT-15 colon = system: HCT-15 colon

SMILES	growth (NCI-H23 lung)	growth (NCI-H226 lung)	growth (NCI-H322M lung)	growth (HOP-62 NSCLC)	growth (NCI-H460 lung)	growth (NCI-H522 lung)	growth (786-0 renal)	growth (COLO 205 colon)	growth (DU-145 prostate)	growth (K-562 leukemia)	growth (MALME-3M melanoma)	growth (MDA-MB-231 breast)	growth (RXF 393 renal)	growth (SF-268 CNS)	growth (SF-295 CNS)	growth (SF-539 CNS)	growth (UACC-257 melanoma)	growth (M14 melanoma)	growth (A549/ATCC NSCLC)	growth (HCT-15 colon)
COc1ccc(-n2c(SCc3cc(OC)c(OC)c(OC)c3)nc3ccc(C)cc3c2=O)cc1	69.2%	73.4%	80.3%	65.2%	73.8%	39.4%	84.1%	32.7%	94.9%	16.9%	59.7%	59.8%	52.8%	80.6%	51.4%	77.7%	77.3%	53.8%		
CC1CN(Cc2ccccc2)C(=O)NC1=O (configuration not stated)	110%	106%	122%	105%	109%	91.8%	112%	108%		108%	106%	107%	124%	103%	126%	107%	102%	111%	103%	112%
Clc1ccc(-c2cn(-c3ccccc3)c(-c3ccccc3)n2)c(Cl)c1	67.6%	40.7%	-17% (active)	31.6%	-100% (active)	42.6%	-50.3% (active)	-64.3% (active)	-89.7% (active)	24.8%	-43.3% (active)	-11.7% (active)	41.3%	-26.7% (active)	19.5%	-22.2% (active)	52.2%	16.7%		
COc1ccc2c(c1)[n+]([O-])c(C#N)c(NC(=O)c1ccco1)[n+]2[O-]	99.9%	97.7%	95.2%	93.7%	107%	98.1%	105%	96.2%		92.8%	103%	92.3%		107%	99.9%	107%		104%	111%	99%
CN1CCCNc2c(c(=O)c2=O)NCCCN(C)CCCNc2c(c(=O)c2=O)NCCCN(C)CCCNc2c(c(=O)c2=O)NCCCN(C)CCCNc2c(c(=O)c2=O)NCCCN(C)CCCNc2c(c(=O)c2=O)NCCCN(C)CCCNc2c(c(=O)c2=O)NCCCN(C)CCCNc2c(c(=O)c2=O)NCCC1	46.8%	74.6%	44.8%	49.1%	32.1%	56.1%	54.3%	13.9%	-30.2% (active)			46.5%		-16.5% (active)	65.9%	6.63% (active)	21.2%	61.1%	37.1%	62.4%
O=C(O)c1ccc(P(=O)(O)O)c([N+](=O)[O-])c1	115%	94.4%	102%	101%	103%	99.1%	110%	112%	108%	107%	97.7%	108%	105%	110%	99.2%	104%	92.2%	114%		102%
O=C1C(=O)c2ccccc2C(O)=C1CCCc1ccc(C2CCCCCC2)cc1	23.4%	37.6%	23.7%	40.8%	11.6%	42%	55.7%	36.5%	44%	23.7%	13.5%	68.4%	68.1%	53.9%	-0.205% (active)	37.9%	44%	49.3%		25.2%
Cc1cc(=O)[nH]c(N/N=C/c2ccccc2O)n1	78.6%	91%	-5.84% (active)	61.3%	23.3%	77.3%	93.4%	49.2%	78.8%	59.9%	35.1%	76.6%	90%	39.1%	43.2%	96.8%	88%	29.9%		40.7%
COc1cc2c(cc1OCCCN1CCN(c3ncnc4ccccc34)CC1)N=CC1CCCN1C2=O (configuration not stated)	-8.7% (active)	-50.1% (active)	-3.85% (active)	4.07% (active)	8.4% (active)	-37.7% (active)	7.51% (active)	-42% (active)		-24.8% (active)	-71.7% (active)	-34.4% (active)		10.3%	-20.9% (active)	-82.7% (active)		-46.8% (active)	-2.44% (active)	1.25% (active)
CC(=O)CSC(C)=O	108%	99%	104%	101%	103%	105%	102%	119%	117%	106%	89.6%	99.7%	109%	105%	91.8%	95.2%	100%	103%		103%
N#Cc1cc(-c2cc3ccccc3o2)oc1N	11.4%	17.4%	2.76% (active)	20%	9.76% (active)	-4.4% (active)	11.7%	12.9%		2.52% (active)	-5.2% (active)	-27.1% (active)		29%	-28.1% (active)	-45% (active)		26.4%	-5.69% (active)	9.98% (active)
O=C(Nc1ccncc1)C(=O)c1cn(S(=O)(=O)c2cc(Cl)cc(Cl)c2)c2ccccc12	70.3%	74.2%	99.6%	71.7%	87.3%	40.2%	72.5%	104%	66.5%	28.5%		63.6%	75%	94.3%	38.2%	61.7%	69.8%	71.5%		69.5%
COc1cc(/C=C2\CCCC3=C2N=C2SC=NN2C3c2cc(OC)c(OC)c(OC)c2)cc(OC)c1OC (configuration not stated)	28.9%	13.6%	28.4%	11.8%	1.24% (active)	46.5%	32%	25.7%	8.36% (active)	8.28% (active)		2.06% (active)	21.7%	22.9%	21.4%	5.9% (active)	34.3%	9.84% (active)		6.59% (active)
O=c1c2ccccc2nc(SCCN2CCCCC2)n1CCc1ccccc1	77.5%	101%	97.6%	89%	105%	89.2%	86.7%	74.7%	101%			66.5%		101%	87.5%	90.2%	95.9%	103%		80.7%
COc1ccc(-c2cc(/C=C/C(=O)c3cc(OC)c(OC)c(OC)c3)[nH]n2)cc1OC	47.2%	63%	1.57% (active)		-45.7% (active)	-69.8% (active)	-57.9% (active)	-42.5% (active)	0.588% (active)	5.1% (active)	-17.5% (active)	-25.3% (active)	-16.9% (active)	-45.7% (active)	29.1%	-51.4% (active)	69.6%	53.2%	20.8%	-15.5% (active)
CC[C@H]1CCC/C=C/[C@@H]2C[C@H](O)C[C@H]2[C@H](O)/C=C/C(=O)O1	-12.8% (active)	-1.27% (active)	-2.58% (active)		6.08% (active)	-56.8% (active)	-49% (active)	-97.2% (active)	3.43% (active)	10.3%		-88.4% (active)	-29.2% (active)	8% (active)	-1.83% (active)	30.9%	-13.6% (active)	2.47% (active)	5.74% (active)	8.78% (active)
CC/C(=C(/c1ccc(OCCN(C)C)cc1)c1ccc(OC(=O)CCCCCCCCC(=O)c2c(C)[nH]c(/C=C3\N=C(c4ccc[nH]4)C=C3OC)c2C)cc1)c1ccccc1	88%	52.6%	77%		46.9%	54.5%	63.9%	88%	67.6%	33.5%	68.1%	11.2%	69.1%	71.7%	89%	83.4%	90.5%	38.6%	50%	58%
